Measured values as given in publication PMC7862700, “An all-to-all approach to the identification of sequence-specific readers for epigenetic DNA modifications on cytosine”.

Experiments:
Assay in all cases: DAPPL (digital affinity profiling via proximity ligation, sequencing); 10 mM Tris-HCl pH 7.5, 50 mM NaCl, 1 mM DTT, 4% glycerol, room temperature, 30 min; GST-TFs on glutathione beads, 16-mer random dsDNA library, 0.1% formaldehyde crosslink after washing; high values mean tight binding
FLI1 = target: T1, FLI1 (Homo sapiens, UniProt Q01543 1-452); conditions: protein: recombinant; tags: N-terminal GST; dsDNA, one strand shown
T1 sequence: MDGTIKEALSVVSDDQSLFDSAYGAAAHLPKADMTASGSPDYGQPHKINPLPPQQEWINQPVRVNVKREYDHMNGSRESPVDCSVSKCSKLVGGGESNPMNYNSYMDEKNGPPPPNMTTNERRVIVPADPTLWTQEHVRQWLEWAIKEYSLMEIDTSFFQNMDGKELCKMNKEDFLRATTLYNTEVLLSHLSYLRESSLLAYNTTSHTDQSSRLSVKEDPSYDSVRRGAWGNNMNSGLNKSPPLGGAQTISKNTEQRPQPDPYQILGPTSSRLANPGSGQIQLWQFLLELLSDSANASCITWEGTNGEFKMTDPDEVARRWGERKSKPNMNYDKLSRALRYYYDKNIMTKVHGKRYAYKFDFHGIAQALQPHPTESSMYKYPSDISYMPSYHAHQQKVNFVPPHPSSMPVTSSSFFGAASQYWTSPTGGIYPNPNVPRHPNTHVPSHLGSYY
How it was run: (§1)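 After expression in yeast as GST fusions, human transcription factors were bound to glutathione beads, DNA-barcoded and mixed with a tag-only sample. The pools were incubated with 200 nmole of a 16-mer random double-stranded DNA library in Tris/NaCl/DTT/glycerol buffer (30 min, room temperature), washed and crosslinked with 0.1% formaldehyde. Proximity ligation with BsaI/T4 ligase ran for 1 h at 37 °C, before PCR amplification and sequencing on an Illumina NextSeq500. Binding signal is a hexamer's read frequency for a factor divided by its frequency for the tag-only sample.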

ELK1 = target: T2, ELK1 (Homo sapiens, UniProt P19419 1-428); conditions: protein: recombinant; tags: N-terminal GST; dsDNA, one strand shown
T2 sequence: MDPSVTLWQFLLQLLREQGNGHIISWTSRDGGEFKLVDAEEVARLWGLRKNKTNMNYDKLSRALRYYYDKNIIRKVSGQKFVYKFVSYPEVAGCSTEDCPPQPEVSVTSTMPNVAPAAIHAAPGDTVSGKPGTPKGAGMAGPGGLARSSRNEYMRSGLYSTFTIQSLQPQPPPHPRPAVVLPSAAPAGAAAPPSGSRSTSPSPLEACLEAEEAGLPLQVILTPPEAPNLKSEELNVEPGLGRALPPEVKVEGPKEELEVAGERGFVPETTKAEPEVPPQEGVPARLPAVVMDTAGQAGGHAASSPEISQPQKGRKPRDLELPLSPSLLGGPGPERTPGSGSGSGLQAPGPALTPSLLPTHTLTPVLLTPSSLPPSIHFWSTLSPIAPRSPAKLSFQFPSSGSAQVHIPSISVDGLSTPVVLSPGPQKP
How it was run: as §1

GABPA = target: T3, GABPA (Homo sapiens, UniProt Q06546 1-454); conditions: protein: recombinant; tags: N-terminal GST; dsDNA, one strand shown
T3 sequence: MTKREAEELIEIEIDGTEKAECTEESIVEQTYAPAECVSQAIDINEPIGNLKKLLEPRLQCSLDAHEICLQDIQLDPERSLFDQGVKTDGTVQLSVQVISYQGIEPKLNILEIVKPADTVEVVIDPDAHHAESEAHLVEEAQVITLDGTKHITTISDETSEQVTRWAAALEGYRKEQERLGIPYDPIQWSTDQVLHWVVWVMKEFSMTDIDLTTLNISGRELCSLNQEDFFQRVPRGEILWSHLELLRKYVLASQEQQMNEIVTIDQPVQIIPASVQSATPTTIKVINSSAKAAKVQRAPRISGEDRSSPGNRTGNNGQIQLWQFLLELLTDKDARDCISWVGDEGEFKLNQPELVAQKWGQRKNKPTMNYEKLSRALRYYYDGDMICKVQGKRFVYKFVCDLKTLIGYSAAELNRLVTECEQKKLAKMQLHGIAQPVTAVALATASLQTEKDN
How it was run: as §1

ERG = target: T4, ERG (Homo sapiens, UniProt P11308 1-479); conditions: protein: recombinant; tags: N-terminal GST; dsDNA, one strand shown
T4 sequence: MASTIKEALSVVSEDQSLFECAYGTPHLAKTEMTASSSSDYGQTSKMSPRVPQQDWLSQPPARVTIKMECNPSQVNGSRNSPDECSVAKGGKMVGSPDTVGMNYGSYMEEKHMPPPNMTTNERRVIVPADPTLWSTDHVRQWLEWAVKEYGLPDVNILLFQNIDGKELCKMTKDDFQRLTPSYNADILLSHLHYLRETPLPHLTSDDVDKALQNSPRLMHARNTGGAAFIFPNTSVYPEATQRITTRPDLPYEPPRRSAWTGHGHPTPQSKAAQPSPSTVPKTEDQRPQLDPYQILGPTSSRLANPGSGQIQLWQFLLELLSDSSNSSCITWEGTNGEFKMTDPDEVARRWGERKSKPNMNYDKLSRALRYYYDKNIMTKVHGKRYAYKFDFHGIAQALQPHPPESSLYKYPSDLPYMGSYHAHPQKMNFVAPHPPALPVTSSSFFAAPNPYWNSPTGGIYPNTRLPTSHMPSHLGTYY
How it was run: as §1

ELF1 = ELF1 (Homo sapiens, UniProt P32519 1-619); conditions: protein: recombinant; tags: N-terminal GST; dsDNA, one strand shown
How it was run: as §1

EHF = target: T5, EHF (Homo sapiens, UniProt Q9NZC4 1-300); conditions: protein: recombinant; tags: N-terminal GST; dsDNA, one strand shown
T5 sequence: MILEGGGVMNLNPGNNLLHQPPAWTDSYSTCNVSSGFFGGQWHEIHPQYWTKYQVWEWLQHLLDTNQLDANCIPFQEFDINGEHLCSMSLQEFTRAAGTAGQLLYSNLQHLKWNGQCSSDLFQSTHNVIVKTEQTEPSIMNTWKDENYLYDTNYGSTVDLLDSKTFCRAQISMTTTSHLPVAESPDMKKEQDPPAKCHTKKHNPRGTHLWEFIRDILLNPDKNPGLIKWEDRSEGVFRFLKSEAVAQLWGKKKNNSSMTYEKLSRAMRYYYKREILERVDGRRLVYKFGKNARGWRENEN
How it was run: as §1

SPI1 = SPI1 (Homo sapiens, UniProt P17947 1-270); conditions: protein: recombinant; tags: N-terminal GST; dsDNA, one strand shown
How it was run: as §1

SPIB = SPIB (Homo sapiens, UniProt Q01892 1-262); conditions: protein: recombinant; tags: N-terminal GST; dsDNA, one strand shown
How it was run: as §1

ELK3 = target: T6, ELK3 (Homo sapiens, UniProt P41970 1-407); conditions: protein: recombinant; tags: N-terminal GST; dsDNA, one strand shown
T6 sequence: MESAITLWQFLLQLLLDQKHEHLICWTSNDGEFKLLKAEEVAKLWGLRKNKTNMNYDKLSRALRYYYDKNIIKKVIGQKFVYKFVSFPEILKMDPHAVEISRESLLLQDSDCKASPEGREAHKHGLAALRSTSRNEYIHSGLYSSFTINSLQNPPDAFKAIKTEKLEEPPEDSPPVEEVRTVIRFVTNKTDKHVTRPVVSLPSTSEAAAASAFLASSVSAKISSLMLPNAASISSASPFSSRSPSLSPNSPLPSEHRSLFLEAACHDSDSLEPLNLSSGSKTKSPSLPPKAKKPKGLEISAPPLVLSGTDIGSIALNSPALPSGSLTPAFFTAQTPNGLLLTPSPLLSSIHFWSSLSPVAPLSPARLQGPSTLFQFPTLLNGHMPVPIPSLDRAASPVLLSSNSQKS
How it was run: as §1

FEV = target: T7, FEV (Homo sapiens, UniProt Q99581 1-238); conditions: protein: recombinant; tags: N-terminal GST; dsDNA, one strand shown
T7 sequence: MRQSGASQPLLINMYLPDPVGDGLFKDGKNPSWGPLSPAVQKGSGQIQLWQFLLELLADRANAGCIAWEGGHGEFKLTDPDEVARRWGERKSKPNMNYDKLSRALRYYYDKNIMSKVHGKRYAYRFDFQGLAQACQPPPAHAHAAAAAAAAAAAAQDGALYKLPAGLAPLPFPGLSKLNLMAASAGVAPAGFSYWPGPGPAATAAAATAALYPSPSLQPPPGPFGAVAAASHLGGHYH
How it was run: as §1

ETV5 = ETV5 (Homo sapiens, UniProt P41161 1-510); conditions: protein: recombinant; tags: N-terminal GST; dsDNA, one strand shown
How it was run: as §1

HSF1 = HSF1 (Homo sapiens, UniProt Q00613 1-529); conditions: protein: recombinant; tags: N-terminal GST; chain copies: 3; dsDNA, one strand shown
How it was run: as §1

SPIC = target: T8, SPIC (Homo sapiens, UniProt Q8N5J4 1-248); conditions: protein: recombinant; tags: N-terminal GST; dsDNA, one strand shown
T8 sequence: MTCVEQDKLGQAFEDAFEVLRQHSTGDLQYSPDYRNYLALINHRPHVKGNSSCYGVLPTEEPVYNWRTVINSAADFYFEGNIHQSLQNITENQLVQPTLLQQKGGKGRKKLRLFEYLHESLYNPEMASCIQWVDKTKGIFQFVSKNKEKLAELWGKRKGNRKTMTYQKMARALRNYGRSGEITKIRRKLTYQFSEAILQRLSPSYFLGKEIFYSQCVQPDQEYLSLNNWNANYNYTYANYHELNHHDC
How it was run: as §1

ELF4 = ELF4 (Homo sapiens, UniProt Q99607 1-663); conditions: protein: recombinant; tags: N-terminal GST; dsDNA, one strand shown
How it was run: as §1

ELK4 = target: T9, ELK4 (Homo sapiens, UniProt P28324-2 1-405); conditions: protein: recombinant; tags: N-terminal GST; dsDNA, one strand shown
T9 sequence: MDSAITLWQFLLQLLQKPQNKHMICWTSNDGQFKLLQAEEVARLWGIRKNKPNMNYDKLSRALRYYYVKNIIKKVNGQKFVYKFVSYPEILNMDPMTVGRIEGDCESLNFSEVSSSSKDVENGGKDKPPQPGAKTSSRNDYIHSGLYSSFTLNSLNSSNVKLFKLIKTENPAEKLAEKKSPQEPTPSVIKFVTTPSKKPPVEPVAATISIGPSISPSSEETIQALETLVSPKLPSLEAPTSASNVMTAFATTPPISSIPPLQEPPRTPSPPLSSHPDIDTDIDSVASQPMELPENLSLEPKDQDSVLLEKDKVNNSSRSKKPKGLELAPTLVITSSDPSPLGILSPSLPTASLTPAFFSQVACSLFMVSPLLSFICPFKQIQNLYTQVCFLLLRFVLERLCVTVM
How it was run: as §1

ETV2 = target: T10, ETV2 (Homo sapiens, UniProt O00321 1-342); conditions: protein: recombinant; tags: N-terminal GST; dsDNA, one strand shown
T10 sequence: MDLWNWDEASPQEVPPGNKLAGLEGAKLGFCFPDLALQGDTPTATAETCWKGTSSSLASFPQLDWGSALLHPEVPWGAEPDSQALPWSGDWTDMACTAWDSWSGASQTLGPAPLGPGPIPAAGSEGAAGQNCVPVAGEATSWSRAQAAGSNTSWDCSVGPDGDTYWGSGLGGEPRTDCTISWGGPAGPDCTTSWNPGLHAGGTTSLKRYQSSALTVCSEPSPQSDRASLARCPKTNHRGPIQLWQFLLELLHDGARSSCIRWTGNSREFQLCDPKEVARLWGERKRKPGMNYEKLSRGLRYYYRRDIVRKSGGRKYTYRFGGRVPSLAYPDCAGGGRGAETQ
How it was run: as §1

ELF3 = target: T11, ELF3 (Homo sapiens, UniProt P78545 1-371); conditions: protein: recombinant; tags: N-terminal GST; dsDNA, one strand shown
T11 sequence: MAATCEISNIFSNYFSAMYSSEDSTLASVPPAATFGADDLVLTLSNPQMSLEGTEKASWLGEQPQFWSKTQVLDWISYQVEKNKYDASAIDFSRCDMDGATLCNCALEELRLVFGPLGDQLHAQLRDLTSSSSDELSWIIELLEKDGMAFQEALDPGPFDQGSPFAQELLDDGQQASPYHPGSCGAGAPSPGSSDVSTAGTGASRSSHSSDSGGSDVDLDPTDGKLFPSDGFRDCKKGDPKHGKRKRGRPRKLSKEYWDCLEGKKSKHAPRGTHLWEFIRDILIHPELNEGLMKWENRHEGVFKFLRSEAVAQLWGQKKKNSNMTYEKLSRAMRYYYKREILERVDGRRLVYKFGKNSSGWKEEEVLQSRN
How it was run: as §1

ETV1 = ETV1 (Homo sapiens, UniProt P50549 1-477); conditions: protein: recombinant; tags: N-terminal GST; dsDNA, one strand shown
How it was run: as §1

Sequence of ELF4 (Q99607 whole entry): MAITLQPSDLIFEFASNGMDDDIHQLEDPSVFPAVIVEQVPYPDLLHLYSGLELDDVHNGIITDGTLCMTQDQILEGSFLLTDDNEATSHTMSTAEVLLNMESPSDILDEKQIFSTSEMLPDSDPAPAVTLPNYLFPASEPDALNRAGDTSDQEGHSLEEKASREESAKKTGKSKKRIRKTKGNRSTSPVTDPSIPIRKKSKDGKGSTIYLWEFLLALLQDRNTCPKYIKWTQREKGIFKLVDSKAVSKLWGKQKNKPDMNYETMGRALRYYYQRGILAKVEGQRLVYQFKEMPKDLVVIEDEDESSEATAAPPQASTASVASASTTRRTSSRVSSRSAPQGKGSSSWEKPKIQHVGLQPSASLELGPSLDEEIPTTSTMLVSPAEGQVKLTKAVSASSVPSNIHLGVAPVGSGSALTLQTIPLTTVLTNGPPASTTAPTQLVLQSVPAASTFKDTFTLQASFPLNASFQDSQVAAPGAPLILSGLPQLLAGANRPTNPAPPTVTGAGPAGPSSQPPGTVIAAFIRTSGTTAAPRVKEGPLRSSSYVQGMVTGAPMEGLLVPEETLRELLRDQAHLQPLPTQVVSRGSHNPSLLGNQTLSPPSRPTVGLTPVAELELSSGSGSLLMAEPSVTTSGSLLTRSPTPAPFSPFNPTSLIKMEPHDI
Sequence of SPIB (Q01892 whole entry): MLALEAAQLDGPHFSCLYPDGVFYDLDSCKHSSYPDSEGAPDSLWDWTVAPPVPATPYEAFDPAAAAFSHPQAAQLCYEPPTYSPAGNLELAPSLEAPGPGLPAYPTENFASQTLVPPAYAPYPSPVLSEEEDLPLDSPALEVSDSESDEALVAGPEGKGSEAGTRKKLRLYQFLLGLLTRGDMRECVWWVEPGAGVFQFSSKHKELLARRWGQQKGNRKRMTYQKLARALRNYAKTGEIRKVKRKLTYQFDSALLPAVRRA
Sequence of ETV1 (P50549 whole entry): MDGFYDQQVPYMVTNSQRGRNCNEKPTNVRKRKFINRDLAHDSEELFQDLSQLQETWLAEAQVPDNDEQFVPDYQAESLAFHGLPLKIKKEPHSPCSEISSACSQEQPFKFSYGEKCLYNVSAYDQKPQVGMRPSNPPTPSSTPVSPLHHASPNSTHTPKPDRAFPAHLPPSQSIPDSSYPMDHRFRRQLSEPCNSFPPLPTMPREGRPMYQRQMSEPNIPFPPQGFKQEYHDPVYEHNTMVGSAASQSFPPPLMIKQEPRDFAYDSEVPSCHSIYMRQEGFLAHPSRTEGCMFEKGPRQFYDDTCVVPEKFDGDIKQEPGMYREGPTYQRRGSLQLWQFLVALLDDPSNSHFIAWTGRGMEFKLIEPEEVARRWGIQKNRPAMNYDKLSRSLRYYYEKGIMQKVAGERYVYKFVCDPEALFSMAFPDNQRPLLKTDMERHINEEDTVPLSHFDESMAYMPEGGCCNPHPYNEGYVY
Sequence of ETV5 (P41161 whole entry): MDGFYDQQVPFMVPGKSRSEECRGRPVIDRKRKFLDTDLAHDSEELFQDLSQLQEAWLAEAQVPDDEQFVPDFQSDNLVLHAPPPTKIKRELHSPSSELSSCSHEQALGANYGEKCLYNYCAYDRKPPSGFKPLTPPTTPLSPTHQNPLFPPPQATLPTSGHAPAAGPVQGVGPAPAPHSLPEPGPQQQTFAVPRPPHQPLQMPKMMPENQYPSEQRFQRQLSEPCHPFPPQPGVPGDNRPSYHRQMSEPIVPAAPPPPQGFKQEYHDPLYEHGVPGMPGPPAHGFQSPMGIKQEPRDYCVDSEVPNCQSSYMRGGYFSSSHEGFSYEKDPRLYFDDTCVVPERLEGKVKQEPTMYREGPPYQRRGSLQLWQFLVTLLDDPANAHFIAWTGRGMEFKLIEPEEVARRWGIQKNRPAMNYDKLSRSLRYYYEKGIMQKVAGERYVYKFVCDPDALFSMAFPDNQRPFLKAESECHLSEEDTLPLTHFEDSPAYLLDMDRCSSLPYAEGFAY
Sequence of HSF1 (Q00613 whole entry): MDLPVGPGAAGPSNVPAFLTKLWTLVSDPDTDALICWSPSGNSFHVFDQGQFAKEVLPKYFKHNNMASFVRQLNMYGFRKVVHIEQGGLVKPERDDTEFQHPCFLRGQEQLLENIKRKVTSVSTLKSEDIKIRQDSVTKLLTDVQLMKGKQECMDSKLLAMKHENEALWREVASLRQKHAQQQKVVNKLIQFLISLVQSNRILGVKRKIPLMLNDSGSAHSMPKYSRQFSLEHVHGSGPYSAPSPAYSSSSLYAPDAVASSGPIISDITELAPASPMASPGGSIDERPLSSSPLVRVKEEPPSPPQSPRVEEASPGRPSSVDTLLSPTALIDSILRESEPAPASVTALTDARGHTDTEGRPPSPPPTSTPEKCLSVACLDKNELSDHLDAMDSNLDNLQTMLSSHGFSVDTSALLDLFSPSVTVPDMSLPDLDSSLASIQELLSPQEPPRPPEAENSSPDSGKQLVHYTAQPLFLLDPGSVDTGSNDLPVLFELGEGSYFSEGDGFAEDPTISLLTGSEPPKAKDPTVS
Sequence of ELF1 (P32519 whole entry): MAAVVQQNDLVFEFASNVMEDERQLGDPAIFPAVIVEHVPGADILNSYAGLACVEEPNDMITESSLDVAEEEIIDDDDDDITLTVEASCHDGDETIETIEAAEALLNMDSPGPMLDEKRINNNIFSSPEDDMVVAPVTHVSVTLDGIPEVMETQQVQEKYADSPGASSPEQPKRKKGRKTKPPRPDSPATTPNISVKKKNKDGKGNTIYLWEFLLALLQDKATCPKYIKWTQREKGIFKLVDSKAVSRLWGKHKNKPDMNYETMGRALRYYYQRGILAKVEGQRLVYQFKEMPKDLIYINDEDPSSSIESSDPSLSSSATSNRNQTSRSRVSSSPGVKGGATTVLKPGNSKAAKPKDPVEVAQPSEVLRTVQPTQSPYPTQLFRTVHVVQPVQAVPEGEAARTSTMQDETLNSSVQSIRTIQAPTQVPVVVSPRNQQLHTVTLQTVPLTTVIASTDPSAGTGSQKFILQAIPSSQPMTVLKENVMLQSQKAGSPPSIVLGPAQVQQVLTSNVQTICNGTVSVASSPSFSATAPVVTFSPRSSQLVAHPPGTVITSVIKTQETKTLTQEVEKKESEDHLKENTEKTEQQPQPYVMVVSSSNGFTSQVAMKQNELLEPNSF

CCGGCA
binding signal (FLI1): 1.38 fold enrichment (6-mer frequency, TF over GST control) | binding signal (ELK1): 1.37 fold enrichment (6-mer frequency, TF over GST control) | binding signal (GABPA): 1.39 fold enrichment (6-mer frequency, TF over GST control) | binding signal (ERG): 1.53 fold enrichment (6-mer frequency, TF over GST control) | binding signal (ELF1): 1.29 fold enrichment (6-mer frequency, TF over GST control) | binding signal (EHF): 1.4 fold enrichment (6-mer frequency, TF over GST control) | binding signal (SPI1): 1.44 fold enrichment (6-mer frequency, TF over GST control) | binding signal (SPIB): 1.53 fold enrichment (6-mer frequency, TF over GST control) | binding signal (ELK3): 1.5 fold enrichment (6-mer frequency, TF over GST control) | binding signal (FEV): 1.53 fold enrichment (6-mer frequency, TF over GST control) | binding signal (ETV5): 1.47 fold enrichment (6-mer frequency, TF over GST control) | binding signal (HSF1): 1.01 fold enrichment (6-mer frequency, TF over GST control) | binding signal (SPIC): 1.32 fold enrichment (6-mer frequency, TF over GST control) | binding signal (ELF4): 1.28 fold enrichment (6-mer frequency, TF over GST control) | binding signal (ELK4): 1.24 fold enrichment (6-mer frequency, TF over GST control) | binding signal (ETV2): 1.28 fold enrichment (6-mer frequency, TF over GST control) | binding signal (ELF3): 1.31 fold enrichment (6-mer frequency, TF over GST control) | binding signal (ETV1): 1.46 fold enrichment (6-mer frequency, TF over GST control)
